# Screening data deposited in PubChem BioAssay by several laboratories.
# MRP-1 activ: H69AR viability gain despite doxorubicin, primary screen, MRP-1 activator project, H69AR cells, CellTiter-Glo | viability rescue | viability increase, % at 10 µM | actives 0.61% (n = 140,000) | AID 799, 2007;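 active means viability gain under doxorubicin at or above a set limit, the compound median plus 3 SD, cut at about 4.7% in these data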;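 further: MRP-1 overexpressing cells given doxorubicin 25 µM after compound pretreatment; 18-22 h compound pretreatment then 72 h with doxorubicin before readout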
# MRP reversal: reversal of MRP1-mediated doxorubicin resistance, primary screen, H69AR cells, doxorubicin co-treatment. H69AR cells + 2 uM doxorubicin, CellTiter-Glo, 72 h. AID 602, 2007. actives 0.04% (n = 85,000). differential viability (reversal), % at 10 µM;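 active means viability drop by adding the cancer drug above about 55%, with treated viability meeting a 40% cutoff, limit read from the data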;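 further: larger differential means the compound sensitizes cells more to doxorubicin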
# SDO1 yeast rescue: growth rescue of sdo1-depleted yeast, primary screen, S. cerevisiae, bone marrow failure model. S. cerevisiae sdo1-depleted JHY4D growth rescue, OD600 30 h; stronger effect = higher value; pdr5 snq2 efflux-pump mutant strain. z-score at 10 µM. actives 0.21% (n = 140,000);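 active means z-score above 3 at both the 24 hr and the 30 hr optical density reads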
# sEH inhibitor: soluble epoxide hydrolase inhibitors, primary screen, biochemical, human sEH; Bifunctional epoxide hydrolase 2 (Homo sapiens), P34913; actives 0.34% (n = 91,000); recombinant human sEH enzymatic activity assay; inhibition, % at 2 µM; in the data active means inhibition above about 80%
# Target sequence (P34913 whole entry, looked up): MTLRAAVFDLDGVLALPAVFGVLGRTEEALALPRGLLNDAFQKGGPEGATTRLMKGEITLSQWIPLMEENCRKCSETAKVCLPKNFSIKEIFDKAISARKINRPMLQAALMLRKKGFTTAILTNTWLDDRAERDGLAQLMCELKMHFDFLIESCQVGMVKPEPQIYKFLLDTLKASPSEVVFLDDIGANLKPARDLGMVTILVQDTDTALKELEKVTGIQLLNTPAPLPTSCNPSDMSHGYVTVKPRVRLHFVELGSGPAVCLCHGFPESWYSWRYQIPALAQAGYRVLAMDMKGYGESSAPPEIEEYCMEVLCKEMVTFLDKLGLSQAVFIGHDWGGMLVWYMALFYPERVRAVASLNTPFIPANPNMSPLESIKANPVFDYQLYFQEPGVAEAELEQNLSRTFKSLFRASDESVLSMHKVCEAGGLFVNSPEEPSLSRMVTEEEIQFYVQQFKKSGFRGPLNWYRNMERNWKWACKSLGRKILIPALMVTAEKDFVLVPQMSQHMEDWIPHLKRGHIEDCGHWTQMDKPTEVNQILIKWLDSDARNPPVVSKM
# sEH activator: soluble epoxide hydrolase activators, primary screen, biochemical, human sEH; Bifunctional epoxide hydrolase 2 (Homo sapiens), P34913; purified human sEH enzymatic activity, activator screen; activation, % at 2 µM; actives 0.04% (n = 91,000); in the data active means activation above about 37%
# Measles CPE: compounds protecting cells from measles virus cytopathic effect, primary screen, measles RdRp inhibitor project, single point, MLSMR library, absorbance; AID 841, 2007; Measles virus-infected cells, CPE protection; actives 1.5% (n = 140,000); protection (pct of control), % at 4 µM; in the data active means protection mostly above about 24%, no sharp cut-off; inactive means mostly below about 26%
# Hits are given with their value; n = inactive; x = no result shown. Compounds with a hit are over-represented: about 2.5% of the library has one in this group of screens.
SMILES,MRP-1 activ,MRP reversal,SDO1 yeast rescue,sEH inhibitor,sEH activator,Measles CPE
CCSc1nc(-c2cccs2)nc2c1c(=O)n(C)c(=O)n2C,x,n,x,x,x,x
CCCCNC(=O)CCn1c(=O)c2ccccc2n(Cc2ccc(Cl)cc2)c1=O,n,x,n,x,x,n
COc1cc(NC(=O)Cc2ccccc2)ccc1NC(=O)c1ccco1,n,n,n,n,n,64.2
CCOC(=O)C(C)n1nc(/C=C/c2ccccc2)ccc1=O (stereo not given),n,x,n,n,n,88.5
COc1ccc(Nc2nc(N3CCCC3)c3ccccc3n2)cc1,n,n,n,x,x,63.0
CCCCOc1ccc(CSc2n[nH]c(C)n2)cc1,n,n,n,n,n,n
O=[N+]([O-])c1ccc(CSc2nnc(SCc3ccc(Cl)cc3)s2)cc1,n,x,n,x,x,n
Cc1ccc(C)c(S(=O)(=O)N2C(=S)NC(=O)C2CC(C)C)c1 (stereo not given),n,x,n,n,n,40.5
CC(C)(CO)NS(=O)(=O)c1ccc2c(c1)oc(=O)c1cc(S(=O)(=O)NC(C)(C)CO)ccc12,n,n,n,n,n,61.3
O=C(NCc1nc2ccccc2[nH]1)c1cc2ccccc2oc1=O,n,n,n,n,n,86
COCCN(CCOC)c1ncnc2c1cnn2-c1ccccc1,x,n,x,x,x,x
CNC(=O)CN(c1ccc(F)cc1)S(=O)(=O)c1cc(C)ccc1OC,n,n,n,n,n,n
O=c1[nH]cnc2c1sc1nc(-c3ccccc3)c3c(c12)CCCC3,n,x,n,x,x,n
c1ccc(Cc2nnc3sc(-c4ccccn4)nn23)cc1,n,x,n,n,n,62
O=C(O)c1ccc(COc2ccccc2[N+](=O)[O-])o1,n,x,n,x,x,n
Cc1ccc(-c2ccc(/C=N/NC(=O)CN3CCCC3)o2)cc1Cl,n,x,n,n,n,n
CCOC(=O)CSc1nnc(CSc2nc3sc4c(c3c(=O)[nH]2)CCCC4)n1-c1ccccc1,n,n,n,x,x,n
CC(CCc1ccccc1)NC(=O)C1CCCN(c2nnc(-n3cccc3)s2)C1 (stereo not given),n,n,n,n,n,35
O=C(CCN1C(=O)/C(=C\c2ccccc2Cl)SC1=S)N1CCN(c2ccccc2)CC1,n,x,n,n,n,n
CCCn1c(SCC(=O)Nc2sc(C)c(C)c2C(=O)OCC)nc2c1c(=O)n(C)c(=O)n2C,n,n,n,n,n,31
CC(C)CCn1c(CN2CCN(Cc3ccccc3)CC2)nc2c1c(=O)[nH]c(=O)n2C,n,n,n,x,x,41
Cc1c(NC(=O)C2CCN(S(=O)(=O)c3ccc(Cl)cc3)CC2)c(=O)n(-c2ccccc2)n1C,n,n,n,n,n,62
O=C(c1ccco1)N1CCN(c2nc(C3CC3)nc3c2nnn3Cc2ccccc2Cl)CC1,7.0,n,n,n,n,n
COc1ccc(NC(=O)c2ccc(-n3nc(C)cc3C)cc2)cc1OC,n,n,n,n,n,49
COCCCn1c(-c2ccco2)nc2ccccc2c1=O,n,n,n,n,n,29
SMILES,MRP-1 activ,MRP reversal,SDO1 yeast rescue,sEH inhibitor,sEH activator,Measles CPE
CCn1c(SCC(=O)Nc2ccc(C)cc2)nnc1-c1ccc(O)cc1,n,n,n,n,n,n
CCC(C)(C)n1nnnc1CN(Cc1cccs1)Cc1cc2cc(OC)ccc2[nH]c1=O,n,n,n,x,x,37.4
COC(=O)c1ccc(NC(C)C(=O)OC)c([N+](=O)[O-])c1 (stereo not given),n,x,n,x,x,n
Cc1[nH]n(-c2ccccc2)c(=S)c1C=Nc1cccc([N+](=O)[O-])c1,n,x,n,n,n,n
N#CC1(c2nc3ccccc3[nH]2)CC1c1ccc2c(c1)OCO2 (stereo not given),n,n,n,n,n,n
COC(=O)c1ccccc1S(=O)(=O)Nc1ccc(OC)nc1,n,n,n,n,n,n
CCOc1ccc(-n2nnnc2-c2nc3ccccc3s2)cc1,n,x,n,x,x,26
CC(C)(C)NS(=O)(=O)c1ccc(NS(C)(=O)=O)cc1,n,n,n,n,n,45
COc1ccc(CCn2c(-c3ccco3)nc3ccccc3c2=O)cc1OC,n,n,n,n,n,n
COc1ccc(NC(=O)CSc2nnnn2-c2ccc(OC)cc2)cc1,n,n,n,n,n,n
Cc1ccc(C(=O)NC(C)c2ccc(F)cc2)cc1 (stereo not given),6.3,x,n,x,x,n
O=C(CN1CCCCCC1)Nc1ccc(F)c(F)c1,n,n,n,n,n,n
N/C(=N\OC(=O)CCCN1C(=O)c2ccccc2C1=O)c1ccc(Cl)cc1,n,x,n,n,n,40.9
Cc1ccc(-n2nc(C(=O)c3ccccc3)n3c(=O)cc(-c4ccccc4)nc23)cc1,n,x,n,n,n,26
COc1cccc(NCc2ccc([N+](=O)[O-])s2)c1,n,x,n,x,x,48
CC(NC(=O)c1ccc(F)cc1)c1ccccc1 (stereo not given),n,x,n,n,n,37.6
COc1ccc(NCc2nnc(SCc3ccc(Cl)cc3)n2-c2ccccc2)cc1,n,x,n,x,x,n
COc1ccc(/C=C2/SC(=O)N(CCNC(=O)C3CCCN3C(=O)c3cccs3)C2=O)cc1 (stereo not given),n,x,n,x,x,42.0
CCOC(=O)c1sc(Nc2nc3cc4c(cc3s2)OCO4)cc1C,4.7,x,n,x,x,n
CC(C)(C)C1CCC(=NNC(=O)C(=O)NC2CCCCC2)CC1 (stereo not given),n,x,n,x,x,n
CCCCCCN1CC(C(=O)OCC)C(=O)C1=O (stereo not given),n,x,n,x,x,n
C=CCOc1cccc(C2/C(=C(/O)c3ccccc3)C(=O)C(=O)N2CCCN2CCOCC2)c1 (stereo not given),x,n,x,x,x,x
CCn1c(SCC(=O)NCc2cccs2)nnc1-c1ccco1,n,n,n,x,x,26
Cc1ccc(NC(=S)N2CCC(c3nc4ccccc4s3)CC2)cc1C,n,x,n,n,n,29
O=C(Cn1cnc2c(oc3ccccc32)c1=O)NCc1ccccc1,n,n,n,n,n,n
CN1CCC(=NNC(=O)C(=O)NC2CCCCC2)CC1,n,n,n,n,n,n
CN(C)c1ccc(NC(=O)CN2CCN(S(=O)(=O)c3cc(Cl)ccc3Cl)CC2)cc1,n,x,n,n,n,n
Cc1ccc(NC2=Nc3ccccc3CC2)cc1,n,n,n,n,n,n
CN(C)CCN(C)Cc1ccccc1Sc1cccc2ccccc12,n,x,n,x,x,n
